Assay outcomes (PubChem)
PrP UTR inh – inhibition of PrP 5' UTR reporter expression | cell-based PrP 5' UTR mRNA reporter, plate reader | inhibition, % (no concentration beside the values) | 340,000 tested, 0.35% active | AID 488862; in the data active means inhibition above about 52%; further: 0 = median of the neutral control wells
Sa ugtP lethal – growth inhibition of S. aureus ugtP deletion strain | S. aureus RN4220 ugtP deletion, OD600 growth, 16 h | AID 1259309 | 330,000 tested, 0.54% active | growth inhibition, % (concentration not given with the values); in the data active means growth inhibition above about 68%;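 further: plate controls were untreated wells for no effect and antibiotic for full effect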
RN4220 kill – kills Staphylococcus aureus RN4220; S. aureus RN4220 growth, OD600, 16 h; inhibition, % (concentration not given with the values); 330,000 tested, 0.33% active; AID 1259311; in the data active means inhibition above about 85%;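 further: plate controls were untreated cells for no effect and reference antibiotic for full effect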
PfHsp40 rescue – rescue of PfHsp40-mediated yeast toxicity; 340,000 tested, 0.68% active; growth rescue, % at 12.5 µM; AID 504582; S. cerevisiae expressing PfHsp40, growth rescue, ATP luminescence; in the data active means growth rescue above about 28%, passing the limit was not always enough;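 further: yeast W303a lacking pdr1 and pdr3 grown in galactose medium; growth measured after three days at 30 °C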
TcdB GH inh – TcdB glycohydrolase inhibition; P18177; TcdB glycohydrolase enzymatic assay, plate reader; inhibition, % at 9.99 µM; 350,000 tested, 0.24% active; in the data active means inhibition above about 10%
Active calls of the source: *; · = not tested or not shown; + = active, no number. Rows were chosen to be rich in hits. Some 1.2% of all compounds tested hit in one or more screens of this group.

SMILES	PrP UTR inh	Sa ugtP lethal	RN4220 kill	PfHsp40 rescue	TcdB GH inh
O=C(O)c1ccc(N/N=C/c2cccc(F)c2)cc1	-78.5	·	·	2.8	·
C=CC[C@H](CC(=O)N(CCO)Cc1ccccc1)C(=O)NC[C@H](OC(=O)[C@@H](CC=C)CC(=O)OC(C)(C)C)c1ccccc1	-10.4	·	·	5.3	0.7
Oc1ccc(N=Nc2ccc(Br)cc2)c(O)c1	-59.2	·	·	1.2	-0.1
Nc1nnnn1CC(=O)NN=Cc1cc([N+](=O)[O-])ccc1O	·	81.0	92.6*	·	·
C[C@@H]1CN([C@H](C)CO)C(=O)c2cccc(NC(=O)CCCCCC(=O)Nc3ccccc3N)c2O[C@H]1CN(C)C	·	·	·	·	-1.6
CCCC(=O)NC(=S)Nc1ccc(N2CCN(C(=O)c3cccs3)CC2)cc1	-7.1	+	96.6	0.6	3.0
CCOc1cc(C=NNc2ncc(F)c(N3CCOCC3)n2)ccc1Oc1nc(Cl)ncc1F	·	4.6	6.4	·	·
C/C(=N\NC(=O)COc1ccccc1-c1ccccc1)c1ccccn1	20.7	·	·	617.9*	0.1
O=C(NCC1CC1)Nc1ccccc1F	-32.4	3.6	1.3	-1.6	0.5
COc1ccc(-c2ccc3n(c2=O)C[C@H]2[C@H](CO)[C@@H](C(=O)N(C)C)N(CC4CCOCC4)[C@@H]32)cc1	·	·	·	·	-3.4
COc1c(O)c(=O)n2c3ccccc3c3ccnc1c32	-9.1	-0.1	2.5	66.3*	-4.6
O=C(Cc1cccs1)Nc1ccc(Cl)cc1	-22.1	0.2	-1.6	2.1	·
NC(=O)c1cccc2ccccc12	·	2.8	1.7	-1.0	2.0
Cc1ccc(C(=O)CC(=O)c2cc(Cl)ccc2O)cc1	-47.2	99.4*	99.7*	-0.9	·
CCOC(=O)c1cc2ccc3ccccc3c2s1	-47.0	87.6*	12.3	0.8	·
CC1=C(C(=O)O)N2C(=O)C(NC(=O)Cc3ccccc3)C2SC1 (stereo not drawn)	-12.6	37.0	27.3	-0.8	0.2
O=C1C2C3C=CC(C3)C2C(=O)N1N=Cc1cn(Cc2ccccc2)c2ccccc12 (stereo not drawn)	·	7.9	-1.1	·	·
CC(=O)Nc1ccc2c(c1)C(=O)N(C)[C@@H]1CC[C@@H](CC(=O)NCC3CC3)O[C@@H]1CO2	·	·	·	·	-1.1
O=C(NN=Cc1cn(-c2ccccc2)nc1-c1ccc(F)cc1)c1ccc(Br)o1	·	-20.3	-35.7	·	·
CCNC(=O)C[C@H]1CC[C@@H]2[C@H](COc3ccc(NC(C)=O)cc3C(=O)N2C)O1	·	·	·	·	11.6*
Cc1noc(C)c1NC(=O)N[C@H]1CC[C@H](CCNC(=O)C2CCOCC2)O[C@@H]1CO	·	·	·	·	-6.9
COc1ccc(OCc2n(CC(=O)OC3CC(C)CCC3C(C)C)c3ccccc3[n+]2C)cc1 (stereo not drawn)	-1.6	100.4*	100.6*	-1.4	2.4
O=[N+]([O-])c1cc([N+](=O)[O-])c2oc(-c3ccccc3)c(Br)c2c1O	-26.9	93.5*	91.9*	9.8	·
CCOc1cccc(/C=N/NC(=O)c2cc(-c3cccn3C)n[nH]2)c1O	8.1	·	·	36.3*	-4.5
CCCNC(=S)N1CCN(c2nc(C)nc3sc4c(c23)CCCC4)CC1	-20.9	4.2	-6.6	31.8*	1.4
SMILES	PrP UTR inh	Sa ugtP lethal	RN4220 kill	PfHsp40 rescue	TcdB GH inh
Nc1ccc2c(c1)[nH]c(=O)c1cc(N)ccc12	·	·	·	·	21.0*
CCOC(=O)C(O)(c1ccc(NC(=S)NC(=O)c2ccc(Cl)cc2Cl)c(C)c1)C(F)(F)F (stereo not drawn)	-7.4	44.9	9.4	1.8	0.6
COc1ccc(Cl)cc1C(=O)CSc1nnnn1C1CCCC1	-19.3	1.5	5.6	31.7*	·
CC1c2cccc(O)c2C(O)=C2C(=O)C3(O)C(O)=C(C(N)=O)C(=O)C(N(C)C)C3C(O)C21 (stereo not drawn)	·	99.6*	97.5*	·	·
O=[N+]([O-])c1ccc(NN=Cc2cccc(O)c2)nc1	-141.0	-13.8	6.1	0.8	-0.2
c1ccc(CSC2=NNC(c3ccccn3)S2)cc1 (stereo not drawn)	-28.0	6.9	4.6	92.5*	-4.0
O=C(N[C@H]1C[C@@H]2O[C@H](CO)CC[C@@H]2O[C@@H]1CCc1ccc(-c2ccccc2)cc1)c1cnccn1	·	·	·	·	-0.1
C[C@@H]1CCCCO[C@@H](CN(C)C(=O)Nc2ccc(C(F)(F)F)cc2)[C@H](C)CN([C@@H](C)CO)C(=O)c2cc(NS(=O)(=O)c3cccs3)ccc2O1	·	·	·	·	0.1
Cc1cc(NC(c2ccc(Cl)cc2)c2ccc3cccnc3c2O)no1 (stereo not drawn)	39.9	6.9	21.6	44.0*	·
COc1ccc(C(=O)Nc2ccc(N3CCN(C)CC3)cc2)cc1[N+](=O)[O-]	-24.3	2.7	9.7	-0.1	-1.0
O=C(CN1C(=O)c2ccccc2S1(=O)=O)c1ccccc1F	27.9	3.9	0.9	-0.4	2.0
Oc1c(C(Nc2ccccn2)c2ccccn2)ccc2cccnc12 (stereo not drawn)	18.7	-7.5	15.1	63.3*	-1.5
CN1C(=O)C(=Cc2c(OCc3cnc(Cl)s3)ccc3ccccc23)C(=O)N(C)C1=O	-27.6	18.2	2.9	125.2*	0.6
CN1C(=O)C(=Cc2ccccc2OCc2ccccc2Cl)C(=O)N(C)C1=O	-6.8	8.7	8.8	-0.2	·
CC(C)NC(=O)N(C)C[C@@H]1OCCCC[C@H](C)Oc2ccc(NC(=O)Nc3ccc4c(c3)OCO4)cc2C(=O)N([C@H](C)CO)C[C@@H]1C	·	·	·	·	-0.2
O=C(COc1ccc(F)cc1)Nc1nc(-c2ccccn2)cs1	-15.9	-4.9	6.5	1.4	2.2
O/N=C/c1cc(Br)ccc1OCc1ccccc1F	-25.6	·	·	721.3*	·
CCCc1ccc(-c2csc(NC(=O)C3=COCCO3)n2)cc1	-72.6	55.6	-2.8	49.7*	-2.0
O=C(Nc1cc(Cl)cc(Cl)c1)C1CCCC1	-37.1	18.1	-6.9	69.9*	-8.1
Cc1ccc(S(=O)(=O)Nc2ccc3c(c2)CC(=O)N([C@H](C)CO)C[C@@H](C)[C@H](CN(C)C)O3)cc1	·	·	·	·	0.5
Cc1ccc(C(=O)Nc2ccc(N3CCCCC3)cc2)cc1	-31.6	0.2	3.3	1.7	11.1*
Cc1ccnc(SCC(=O)N2CCN(c3ccccc3)CC2)n1	-13.9	5.2	7.3	1.0	·
COc1cccc(S(=O)(=O)N(C)C[C@H]2OCc3ccccc3-c3ccccc3C(=O)N([C@@H](C)CO)C[C@H]2C)c1	·	·	·	·	1.4
O=C(O)c1ccc(N/N=C/c2cccc(C(F)(F)F)c2)cc1	-72.4	·	·	63.6*	-3.7
Cc1ccc(NC(=O)c2ncn(CCCNCc3ccccc3)n2)cc1C	-32.3	·	·	-0.4	1.3
Cc1cc(C)c(N=Cc2c(O)c3ccccc3oc2=O)c(C)c1	-36.9	3.9	1.7	66.0*	0.5
